WRN helicase inh – blocks human WRN helicase; Q14191; WRN helicase unwinding, fluorescent forked duplex, kinetic; Potency, µM (highest dose often 114 µM), inactives show at the top dose activity change, negative = inhibition, hits mostly inhibitors; 360,000 compounds, 0.46% hits; further: potency means the concentration at half of the fitted maximal effect; on the % scale 0 is the no-effect control and ±100 the full control effect; nearly all actives have a fitted effect of over 55% in size
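Kinetic red-fluorescence monitoring (525/598 nm) tracks WRN helicase activity after 100 nM fluorophore-quencher forked duplex and 2 mM ATP are added to 20 nM enzyme pretreated 15 min at room temperature with compound.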
PI5P4K alpha inh – blocks human PI5P4K alpha kinase activity; P48426; PI5P4Kalpha enzyme, ADP-Glo luminescence, 60 min; active compounds read low; max response, %; 330,000 compounds, 1.2% hits; active means max response of -50% or lower; inconclusive means between -30% and -50%; inactive means -30% or higher; further: value at the top dose of about 77 µM; on the % scale 0 is the no-effect control and ±100 the full control effect
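Human PI5P4Kalpha with substrate in 0.038 M HEPES pH 7.4, 0.28 mM EGTA, 0.1% CHAPS, 5% DMSO; reaction started with 5 microM ATP (final), 60 min at room temperature. ADP formed read by ADP-Glo luminescence.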
Pol kappa inh-1 – blocks human DNA polymerase kappa activity. Q9UBT6. purified Pol kappa, fluorescent DNA synthesis assay, 10 min. Potency, µM (doses to about 107 µM), for inactives: top-dose activity, negative = inhibition, usual class: inhibitors. 400,000 compounds, 0.53% hits. AID 588579; further: potency means the concentration at half of the fitted maximal effect; on the % scale 0 is the no-effect control and ±100 the full control effect
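Readout: fluorescence, taken kinetically at 0 and 10 min. Conditions: 10 nM Pol kappa, 15 min RT compound preincubation, 50 nM substrate final. Controls: enzyme-free buffer wells.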
Pol eta inh-1 – inhibitors of human DNA polymerase eta; Q9Y253; recombinant Pol eta, fluorescent DNA replication assay; Potency, µM (series often up to 114 µM), without a hit: at the highest dose activity change, negative = inhibition, actives largely listed as inhibitors; 390,000 compounds, 1.2% hits; further: potency means the concentration at half of the fitted maximal effect; on the % scale 0 is the no-effect control and ±100 the full control effect
Target sequence (Q9Y253 whole entry, looked up): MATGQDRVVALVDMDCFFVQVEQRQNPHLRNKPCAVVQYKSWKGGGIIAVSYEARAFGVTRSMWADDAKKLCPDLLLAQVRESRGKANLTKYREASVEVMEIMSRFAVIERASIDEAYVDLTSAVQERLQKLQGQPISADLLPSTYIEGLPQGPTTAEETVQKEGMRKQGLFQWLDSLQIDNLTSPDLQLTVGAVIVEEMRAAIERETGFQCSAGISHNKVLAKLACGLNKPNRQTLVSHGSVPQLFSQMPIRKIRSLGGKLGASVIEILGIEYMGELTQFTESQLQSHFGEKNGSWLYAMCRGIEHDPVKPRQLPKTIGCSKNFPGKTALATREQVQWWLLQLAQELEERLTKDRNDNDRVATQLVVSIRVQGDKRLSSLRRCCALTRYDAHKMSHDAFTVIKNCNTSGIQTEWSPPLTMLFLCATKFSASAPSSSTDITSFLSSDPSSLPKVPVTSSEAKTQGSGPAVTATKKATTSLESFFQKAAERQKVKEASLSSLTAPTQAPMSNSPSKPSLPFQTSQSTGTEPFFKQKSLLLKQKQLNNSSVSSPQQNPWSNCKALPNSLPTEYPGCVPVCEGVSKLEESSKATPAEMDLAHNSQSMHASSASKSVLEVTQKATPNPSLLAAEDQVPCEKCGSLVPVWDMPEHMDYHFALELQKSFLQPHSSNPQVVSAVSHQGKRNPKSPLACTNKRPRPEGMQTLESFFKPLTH
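Pol eta (10 nM) was preincubated with compounds for 15 min at room temperature, after which fluorescent replication substrate (50 nM final) was added to start the reaction. Fluorescence was read kinetically at 0 and 10 min.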
POLI inh – inhibitors of human DNA polymerase iota; 390,000 compounds, 1% hits; Pol iota fluorescent replication assay, 10 min; AID 588590; Potency, µM (top dose mostly 115 µM), for the others: at the top dose activity, negative = inhibition, actives largely listed as inhibitors; further: potency means the concentration at half of the fitted maximal effect
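Pol iota at 10 nM preincubated 15 min with compounds at room temperature; reaction started with fluorescent substrate, 50 nM final. Fluorescence read kinetically at 0 and 10 min; buffer-only wells as negative control.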
Pol beta inh – blocks human DNA polymerase beta activity; P06746; Pol beta primer extension/strand displacement, fluorescence kinetic; Potency, µM (series often up to 114 µM), without a hit: top-dose activity change, negative = inhibition, most hits filed as inhibitors; 340,000 compounds, 1.3% hits; further: potency means the concentration at half of the fitted maximal effect; on the % scale 0 is the no-effect control and ±100 the full control effect
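Pol beta (10 nM) and compounds were preincubated 15 min at room temperature, then 50 nM substrate (final) started primer extension/strand displacement. Reads were taken at 0 and 10 min; concentration-response data were fitted to a four-parameter Hill equation.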
Pol kappa inh-2 – Pol kappa (human) inhibition, cherry-pick confirmation; shares compounds with Pol eta inh-1; purified Pol-kappa, fluorescent strand-displacement substrate; Potency, µM, actives largely listed as inhibitors; 920 compounds, 76% hits; AID 720501; further: potency means the concentration at half of the fitted maximal effect
Pol eta inh-2 – Pol eta (human) inhibition, cherry-pick confirmation | shares compounds with Pol eta inh-1 | Pol eta primer extension, TAMRA/BHQ fluorescence, 10 min | Potency, µM, usual class: inhibitors | 2,600 compounds, 64% hits | AID 720502; further: potency means the concentration at half of the fitted maximal effect
* hit, by the source's call; u = inconclusive; x = not tested or not shown; [ ] = remark or other dose. The list is not random: actives were taken first. Their share in the collection is about 2.8%. Unless noted, the call rests on the fitted dose curve; in most records, active means well fitted curve in the direction sought with a large enough effect; inconclusive means small, poorly fitted or top-dose-only effect, or another doubt; inactive means no such curve, though single readings can be large; an effect the other way counts as inactive or inconclusive.

SMILES	WRN helicase inh	PI5P4K alpha inh	Pol kappa inh-1	Pol eta inh-1	POLI inh	Pol beta inh	Pol eta inh-2	others
O=C(OCc1nnc(-c2ccccc2)o1)c1cc(S(=O)(=O)N2CCOCC2)ccc1F	-11%	-5	-11%	-3%	20%	x	x
O=C(CCS(=O)(=O)c1ccc(Br)cc1)NCc1cccs1	u	0	u	18µM*	18µM*	16µM*	u
O=C(CN1C(=O)/C(=C/c2ccco2)SC1=S)NC1CCS(=O)(=O)C1 (stereo not drawn)	-7%[11.6 µM]	-27	u	13µM*	u	u	60*
CC(C)(C)NS(=O)(=O)c1ccc(CCC(=O)NCc2ccco2)cc1	-10%	-5	-7%	1%	15%	1%	x
COc1ccc(Cl)cc1NC(=O)c1c(NCc2ccc(C)o2)sc2c1CCCC2	x	x	-9%[60.1 µM]	50µM*	u	2%	u
O=S(=O)(Nc1ccc(O)c(Sc2nc3ccccc3s2)c1)c1cc(Cl)ccc1Cl	x	x	u	79µM*	u	u	u
CC(Sc1ccsc1[N+](=O)[O-])C(=O)N1CCN(c2ccccn2)CC1 (stereo not drawn)	-13%[11.6 µM]	u	u	35µM*	u	-1%	76*
Cc1cccc(N2CCN(C(=O)CCCn3ncn4c(cc5occc54)c3=O)CC2)c1C	x	x	-9%	-18%	u	0%	x
O=C(O)C1CN(c2nc(Cl)ccc2[N+](=O)[O-])C1	-13%	-12	-9%	20µM*	15%	35µM*	30*	Pol kappa inh-2=67*
CCCC1=NN2C(=N)/C(=C\c3cc(C)n(Cc4ccccc4)c3C)C(=O)N=C2S1	-5%	1	-23%	-13%	20%	1%	x
CCc1nc2ccc(C(=O)N(C)Cc3ccco3)cn2c1N(CC)C(=O)NCCc1ccccc1	-2%	-1	x	x	x	x	x
O=C(/C=C/c1ccccc1)NCc1ccco1	-4%	0	-6%	-12%	30%	-2%	x
O=C(O)c1ccc(CSc2nc3ccc(N4C(=O)C5C6C=CC(C6)C5C4=O)cc3s2)cc1 (stereo not drawn)	4%[11.6 µM]	-5	-12%	28µM*	u	2%	u
CCN(CC(=O)Nc1ccc(NC(C)=O)cc1)C(=O)c1cc2c(s1)CCCCC2	-1%	5	-4%	-20%	10%	x	x
Cc1ccc(CN2CCN(C3CCN(S(=O)(=O)c4ccc(C)cc4)CC3)C(=O)C2=O)cc1	x	x	-7%	-21%	39%	-3%	x
COc1ccccc1NS(=O)(=O)c1cc(C(=O)NCC(C)(C)N2CCOCC2)ccc1C	-9%	5	-7%	-3%	7%	x	x
Cc1cc(C)c(C(=O)/C=C/c2ccco2)c(=O)[nH]1	-3%[11.6 µM]	5	u	56µM*	u	14µM*	85*
CCN(CC(=O)Nc1ccccc1C(F)(F)F)C(=O)CCc1nc2sc3c(c2c(=O)[nH]1)CCCC3	-3%[11.6 µM]	u	u	16µM*	28µM*	x	u
CCOc1nc(NC(=O)NS(=O)(=O)Oc2ccccc2)nc(-c2ccccc2)n1	x	x	-10%	-18%	u	-2%	x
O=C(N/N=C/c1ccccn1)c1cc(-c2cccc3ccccc23)n[nH]1	1%	-30	-2%	14%	31%	1%	x
C#CCNC(=O)C1=C[C@@H](c2ccccc2)C[C@@H](OCc2ccc(CO)cc2)O1	12%	-13	-8%	-18%	38%	1%	x
Cc1cc(Br)ccc1NC(=O)C1CCN(S(=O)(=O)c2cccc3nsnc23)CC1	x	x	u	3%	u	0%	x
CC(=O)Nc1ccc(NC(=O)C(C)Sc2nc3ccccc3c(=O)n2Cc2ccco2)cc1 (stereo not drawn)	-9%	0	-11%	-20%	18%	x	x
Cc1ccc2cc(/C=N/NC(=O)c3ccccc3O)c(Cl)nc2c1	50µM*	-19	-9%	16µM*	7%	3%[57.1 µM]	u
O=C(CCc1nc2ccccc2c(=O)[nH]1)Nc1ccc(F)c([N+](=O)[O-])c1	-24%	-15	-35%	u	49%	u	67*
SMILES	WRN helicase inh	PI5P4K alpha inh	Pol kappa inh-1	Pol eta inh-1	POLI inh	Pol beta inh	Pol eta inh-2	others
S=c1[nH]c2ccc(Cl)cc2[nH]1	-22%	u	-1%	1%	-3%	u	x
CCn1c(=O)cc(OCC(=O)N2CCN(c3ccc(OC)cc3)CC2)c2ccccc21	x	x	-7%	1%	-16%	15%	x
COc1ccc2oc(C(=O)Nc3ccccc3N3CCOCC3)c(C)c2c1	-2%	-8	-10%	4%	u	x	x
Cc1cccc(/C=C/C(=O)c2cc(Br)ccc(=O)c2O)c1	u	u	u	32µM*	0.89µM*	u	u
NC(C(=O)NC1C(=O)N2C(C(=O)O)=C(Cl)CSC12)c1ccccc1 (stereo not drawn)	x	x	-16%[60.1 µM]	x	x	x	x
O=C(CSc1cn(CC(=O)N2CCCCC2)c2ccccc12)Nc1ccccc1F	x	x	-6%	-14%	2%	24%	x
Cc1ccc(S(=O)(=O)NC(CC(C)C)C(=O)NCCCn2nc(C)cc2C)cc1 (stereo not drawn)	-11%	1	-4%	2%	12%	x	x
O=C(NCCN1CCN(C(=O)c2ccc(F)cc2)CC1)C(=O)NCc1ccccc1	-3%	1	-17%	-23%	95%	12%	x
O=C(CCC1N=C2c3ccccc3N=C(SCc3ccc(F)cc3)N2C1=O)NCc1ccco1 (stereo not drawn)	-1%	x	-23%	-8%	21%	u	x
Cc1c(OC(C)C(=O)NC(Cc2c[nH]c3ccc(O)cc23)C(=O)O)ccc2c1oc(=O)c1ccccc12 (stereo not drawn)	u	-11	u	20µM*	45µM*	2.5µM*	u
CCOC(=O)[C@@H]1[C@H]2COc3ccccc3[C@H]2N2C(=O)N(c3cccc(F)c3)C(=O)[C@]12C	-3%	-1	-9%	-14%	19%	91%	x
CN(C)c1ccc(/C=C2\NC(=O)NC2=O)cc1	x	x	-23%	x	21%	x	x
C[C@@H]1Cc2c(O)c(O)cc(O)c2C(=O)O1	-21%	-27	79µM*	22µM*	u	2.8µM*	67*
COc1ccccc1NC(=O)C(Cc1ccccc1)NS(=O)(=O)c1ccc2c(c1)c(=O)n(C)c(=O)n2C (stereo not drawn)	x	x	-9%	-2%	u	4%	x
O=[N+]([O-])c1cc(-c2nc(-c3ccncc3)no2)ccc1NCc1ccccc1	x	x	7%	-8%	-5%	u	x

Bioassay records (PubChem BioAssay)
